Data taken from PubChem BioAssay (NCI).
Values joined by “and” are separate entries in the source; they are usually repeats but may differ in a detail not shown here. Identical values can stand only once. About 83,000 compounds went through this panel and 20% of them were active in at least one assay; those are over-represented in the sample as a whole.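 Activity criterion: percent growth below 10, measured after cells in 96-well plates were exposed to a single compound concentration for 48 hours.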 The source holds several records for some structures; these can differ, active in one and inactive in another. Active and inactive are the calls of the source.

What was measured:
Assay in all cases: NCI-60 one-dose screen, 48 h (100 = growth as untreated, 0 = no growth, -100 = all killed)
Conditions in all cases: 10 µM unless noted
T-47D breast = tested on: T-47D breast
BT-549 breast = tested on: BT-549 breast
MDA-MB-435 melanoma = tested on: MDA-MB-435 melanoma
SW-620 colon = tested on: SW-620 colon
MCF7 breast = tested on: MCF7 breast
HCT-116 colon = tested on: HCT-116 colon
HCC-2998 colon = tested on: HCC-2998 colon
KM12 colon = tested on: KM12 colon

Structure (SMILES): Nc1cc(-c2cccc(OC(F)(F)F)c2)nc2ccc(N3CCCC3)cc12
- growth (T-47D breast): 99.2% (inactive) and 100% (inactive) and 87.9% (inactive)
- growth (BT-549 breast): 16.2% (inactive) and 26.9% (inactive) and 3.22% (active)
- growth (MDA-MB-435 melanoma): -9.34% (active) and -21.4% (active) and -35.8% (active)
- growth (SW-620 colon): 26.8% (inactive) and 32% (inactive) and 21.7% (inactive)
- growth (MCF7 breast): 15.4% (inactive) and 14.9% (inactive) and 15.8% (inactive)
- growth (HCT-116 colon): 2.86% (active) and 5.92% (active) and 2.47% (active)
- growth (HCC-2998 colon): -31.7% (active) and 2.5% (active) and -33.8% (active)
- growth (KM12 colon): 10.1% (inactive) and 14.3% (inactive) and 3.24% (active)

Structure (SMILES): COc1ccccc1/C=N\N=C(N/N=C/c1ccccc1OC)N/N=C/c1ccccc1OC
- growth (T-47D breast): 61.9% (inactive) and 27% (inactive)
- growth (BT-549 breast): 80.8% (inactive) and 39.1% (inactive)
- growth (MDA-MB-435 melanoma): 61.9% (inactive) and 30.2% (inactive)
- growth (SW-620 colon): 60.8% (inactive) and 20.1% (inactive)
- growth (MCF7 breast): 23.8% (inactive) and 6.76% (active)
- growth (HCT-116 colon): 39.5% (inactive) and 14% (inactive)
- growth (HCC-2998 colon): 33.7% (inactive) and 26.8% (inactive)
- growth (KM12 colon): 43.1% (inactive) and 15.6% (inactive)

Structure (SMILES): ClC/C=C/CSc1ncnc2nc[nH]c12
- growth (T-47D breast): 98% (inactive) and 99.5% (inactive)
- growth (BT-549 breast): 102% (inactive) and 158% (inactive)
- growth (MDA-MB-435 melanoma): 108% (inactive) and 103% (inactive)
- growth (SW-620 colon): 98.8% (inactive) and 110% (inactive)
- growth (MCF7 breast): 99.8% (inactive) and 93.7% (inactive)
- growth (HCT-116 colon): 105% (inactive)
- growth (HCC-2998 colon): 106% (inactive) and 108% (inactive)
- growth (KM12 colon): 113% (inactive) and 105% (inactive)

Structure (SMILES): CC(O)Cn1cnc2c1c(=O)n(C)c(=O)n2C (configuration not stated)
- growth (T-47D breast): 85.8% (inactive)
- growth (BT-549 breast): 83.5% (inactive)
- growth (MDA-MB-435 melanoma): 109% (inactive)
- growth (SW-620 colon): 113% (inactive)
- growth (MCF7 breast): 92.8% (inactive)
- growth (HCT-116 colon): 102% (inactive)
- growth (HCC-2998 colon): 106% (inactive)
- growth (KM12 colon): 104% (inactive)

Structure (SMILES): Cc1cc(O)c2c(c1)C(=O)c1cc(O)cc(O)c1C2=O
- growth (T-47D breast): 65% (inactive) and 73.4% (inactive)
- growth (BT-549 breast): 84.5% (inactive) and 88.1% (inactive)
- growth (MDA-MB-435 melanoma): 76.8% (inactive) and 83.6% (inactive)
- growth (SW-620 colon): 100% (inactive) and 97.3% (inactive)
- growth (MCF7 breast): 98.4% (inactive) and 95.1% (inactive)
- growth (HCT-116 colon): 92.9% (inactive) and 97.5% (inactive)
- growth (HCC-2998 colon): 95% (inactive) and 108% (inactive)
- growth (KM12 colon): 98.1% (inactive) and 91.9% (inactive)

Structure (SMILES): O=S(=O)(Nc1ccccc1)C1CCCCC1
- growth (T-47D breast): 116% (inactive) and 105% (inactive)
- growth (BT-549 breast): 121% (inactive)
- growth (MDA-MB-435 melanoma): 107% (inactive) and 102% (inactive)
- growth (SW-620 colon): 106% (inactive) and 107% (inactive)
- growth (MCF7 breast): 94.2% (inactive) and 104% (inactive)
- growth (HCT-116 colon): 99.6% (inactive) and 107% (inactive)
- growth (HCC-2998 colon): 116% (inactive) and 106% (inactive)
- growth (KM12 colon): 106% (inactive) and 112% (inactive)

Structure (SMILES): Nc1nc2ncc(CNc3ccc(C(=O)N[C@@H](CCc4nn[nH]n4)C(=O)O)cc3)nc2c(=O)[nH]1
- growth (T-47D breast): 103% (inactive) and 95.9% (inactive)
- growth (BT-549 breast): 88.7% (inactive) and 107% (inactive)
- growth (MDA-MB-435 melanoma): 101% (inactive) and 110% (inactive)
- growth (SW-620 colon): 98.5% (inactive) and 104% (inactive)
- growth (MCF7 breast): 94.2% (inactive) and 93.7% (inactive)
- growth (HCT-116 colon): 94.1% (inactive) and 98.9% (inactive)
- growth (HCC-2998 colon): 99.2% (inactive) and 104% (inactive)
- growth (KM12 colon): 94.5% (inactive) and 103% (inactive)

Structure (SMILES): Nc1ccc2ccc(N)cc2c1
- growth (T-47D breast): 87.7% (inactive)
- growth (BT-549 breast): 87.7% (inactive)
- growth (MDA-MB-435 melanoma): -33.6% (active)
- growth (SW-620 colon): 87.5% (inactive)
- growth (MCF7 breast): 63.5% (inactive)
- growth (HCT-116 colon): 82.6% (inactive)
- growth (HCC-2998 colon): 100% (inactive)
- growth (KM12 colon): 67.1% (inactive)

Structure (SMILES): CC1=C(/C=C/C(C)=C/C=C/C(C)=C/C(=O)Nc2ccc(O)cc2)C(C)(C)CCC1
- growth (T-47D breast): 5.78% (active)
- growth (BT-549 breast): 21.9% (inactive)
- growth (MDA-MB-435 melanoma): 31.7% (inactive)
- growth (SW-620 colon): 67.2% (inactive)
- growth (MCF7 breast): 8.82% (active)
- growth (HCT-116 colon): 55.3% (inactive)
- growth (HCC-2998 colon): 51% (inactive)
- growth (KM12 colon): 34.2% (inactive)

Structure (SMILES): Oc1ccccc1/C=N\NC(=S)N/N=C/c1ccccc1O
- growth (T-47D breast): 48.4% (inactive) and 51.6% (inactive)
- growth (BT-549 breast): 47.3% (inactive) and 49.8% (inactive)
- growth (MDA-MB-435 melanoma): 56.3% (inactive) and 44.2% (inactive)
- growth (SW-620 colon): 47.5% (inactive) and 50.7% (inactive)
- growth (MCF7 breast): 25.6% (inactive) and 26.8% (inactive)
- growth (HCT-116 colon): 28% (inactive) and 22.9% (inactive)
- growth (HCC-2998 colon): 33.8% (inactive) and 49.7% (inactive)
- growth (KM12 colon): 39% (inactive) and 28.2% (inactive)

Structure (SMILES): CC1CCCc2sc3nc(NNC(=O)c4cnccn4)n(-c4ccccc4)c(=O)c3c21 (configuration not stated)
- growth (T-47D breast): 10.9% (inactive) and 3.31% (active)
- growth (BT-549 breast): 12.8% (inactive)
- growth (MDA-MB-435 melanoma): 27.9% (inactive) and 21.5% (inactive)
- growth (SW-620 colon): 23.7% (inactive) and 19.7% (inactive)
- growth (MCF7 breast): 6.57% (active) and 0.695% (active)
- growth (HCT-116 colon): 7.09% (active) and -13.3% (active)
- growth (HCC-2998 colon): 34.2% (inactive) and 40.9% (inactive)
- growth (KM12 colon): 20% (inactive) and 19.2% (inactive)

Structure (SMILES): CC1=C(/C=C/C(C)=C/C=C/C(C)=C/C=N/NC(=S)NC(=S)N/N=C/C=C(C)/C=C/C=C(C)/C=C/C2=C(C)CCCC2(C)C)C(C)(C)CCC1
- growth (T-47D breast): -5.98% (active)
- growth (BT-549 breast): -24.7% (active) and 5.7% (active)
- growth (MDA-MB-435 melanoma): -47.1% (active) and -61.9% (active)
- growth (SW-620 colon): -73.9% (active) and -83.4% (active)
- growth (MCF7 breast): 16.8% (inactive) and 9.28% (active)
- growth (HCT-116 colon): 6.1% (active) and -84% (active)
- growth (HCC-2998 colon): 57.1% (inactive) and 12.3% (inactive)
- growth (KM12 colon): -8.44% (active) and -50.7% (active)

Structure (SMILES): Clc1nc(Oc2ccccc2)nc(-c2cn(-c3ccccc3)c3ccccc23)n1
- growth (T-47D breast): 89.8% (inactive)
- growth (BT-549 breast): 96.9% (inactive)
- growth (MDA-MB-435 melanoma): 38.2% (inactive)
- growth (SW-620 colon): 12.4% (inactive)
- growth (MCF7 breast): 88.5% (inactive)
- growth (HCT-116 colon): 58.5% (inactive)
- growth (HCC-2998 colon): 74.4% (inactive)
- growth (KM12 colon): 89.6% (inactive)

Structure (SMILES): O=C(c1ccc(Cl)cc1)C(NCCO)c1ccc(Cl)cc1 (configuration not stated)
- growth (T-47D breast): 85.4% (inactive)
- growth (BT-549 breast): 104% (inactive) and 94.6% (inactive)
- growth (MDA-MB-435 melanoma): 97.9% (inactive) and 108% (inactive)
- growth (SW-620 colon): 101% (inactive) and 102% (inactive)
- growth (MCF7 breast): 103% (inactive) and 97.3% (inactive)
- growth (HCT-116 colon): 102% (inactive) and 99.4% (inactive)
- growth (HCC-2998 colon): 101% (inactive)
- growth (KM12 colon): 105% (inactive) and 101% (inactive)

Structure (SMILES): COc1ccc(-c2ncnc3c2ncn3C/C=C/CCl)cc1
- growth (T-47D breast): 67.9% (inactive) and 92.5% (inactive)
- growth (BT-549 breast): 53.8% (inactive) and 87.2% (inactive)
- growth (MDA-MB-435 melanoma): 57.8% (inactive) and 81.6% (inactive)
- growth (SW-620 colon): 61.1% (inactive) and 74.7% (inactive)
- growth (MCF7 breast): 40.2% (inactive) and 55.6% (inactive)
- growth (HCT-116 colon): 46.6% (inactive) and 76.8% (inactive)
- growth (HCC-2998 colon): 91.2% (inactive) and 95.4% (inactive)
- growth (KM12 colon): 85.4% (inactive) and 102% (inactive)

Structure (SMILES): CN(C)c1ccc2nc3ccc(N)cc3[n+](-c3ccccc3)c2c1
- growth (T-47D breast): -15.1% (active) and 0.414% (active)
- growth (BT-549 breast): 27.5% (inactive)
- growth (MDA-MB-435 melanoma): 4.97% (active) and -49.2% (active)
- growth (SW-620 colon): 20.8% (inactive) and -13.9% (active)
- growth (MCF7 breast): 3.88% (active) and -17.2% (active)
- growth (HCT-116 colon): 9.48% (active) and 5.93% (active)
- growth (HCC-2998 colon): 14.6% (inactive) and 51.9% (inactive)
- growth (KM12 colon): 15.7% (inactive) and 24.2% (inactive)

Structure (SMILES): COc1c(/C(C)=N/N=c2sc(C(C)=O)nn2-c2ccc(Cl)cc2)c(Oc2ccccc2)c(OC)c2occc12
- growth (T-47D breast): 98.7% (inactive) and 76.5% (inactive)
- growth (BT-549 breast): 115% (inactive) and 103% (inactive)
- growth (MDA-MB-435 melanoma): 103% (inactive) and 104% (inactive)
- growth (SW-620 colon): 102% (inactive) and 92.8% (inactive)
- growth (MCF7 breast): 99.9% (inactive) and 88.3% (inactive)
- growth (HCT-116 colon): 96.4% (inactive) and 77.8% (inactive)
- growth (HCC-2998 colon): 107% (inactive) and 110% (inactive)
- growth (KM12 colon): 93.7% (inactive) and 96.5% (inactive)

Structure (SMILES): Cn1cc(-c2cc3c(Nc4ccc(CC(=O)Nc5cc(C(C)(C)C)on5)cc4)ncnc3[nH]2)cn1
- growth (T-47D breast): -1.6% (active) and -13.9% (active)
- growth (BT-549 breast): -15% (active) and -15.8% (active)
- growth (MDA-MB-435 melanoma): -42.3% (active) and -0.328% (active)
- growth (SW-620 colon): -7.24% (active) and 1.5% (active)
- growth (MCF7 breast): 4.99% (active) and 7.91% (active)
- growth (HCT-116 colon): 0.379% (active) and 1.42% (active)
- growth (HCC-2998 colon): -10.8% (active) and -2.61% (active)
- growth (KM12 colon): -20.7% (active) and 3.37% (active)

Structure (SMILES): Cc1cc(=O)[nH]c(O)c1C#N
- growth (T-47D breast): 97.2% (inactive) and 91% (inactive)
- growth (BT-549 breast): 100% (inactive) and 103% (inactive)
- growth (MDA-MB-435 melanoma): 101% (inactive) and 103% (inactive)
- growth (SW-620 colon): 102% (inactive) and 106% (inactive)
- growth (MCF7 breast): 97.3% (inactive) and 103% (inactive)
- growth (HCT-116 colon): 100% (inactive) and 96.2% (inactive)
- growth (HCC-2998 colon): 101% (inactive) and 100% (inactive)
- growth (KM12 colon): 108% (inactive) and 116% (inactive)
